Conditions in all cases: mRNA level, 48 h; actives raise or lower the signal
Read-out in experiment [1]: matrix metalloproteinase-10 (MMP10), MMP10 (gene 4319)
The experiment can be described thus: LTEA_HepaRG_MMP10: Life Technologies and Expression Analysis (LTEA) Assay for matrix metalloproteinase-10 (MMP10) using HepaRG (AID 2283517). The method in brief: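 In differentiated HepaRG cultures kept in 0.5% DMSO, test chemicals act for 48 h over an eight-point range with a top dose of 100 uM. Expression is then quantified by TaqMan RT-PCR against ACTB, GAPDH and POLR2A.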

Read-out in the next experiment: MYC, MYC (gene 4609)
The experiment is described as follows: LTEA_HepaRG_MYC: Life Technologies and Expression Analysis (LTEA) Assay for MYC using HepaRG (AID 2283518). The method in brief: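 Expression changes were scored by TaqMan qRT-PCR with ACTB, GAPDH and POLR2A normalization. Cultures in serum-free induction medium received duplicate 8-point concentration series, highest 100 uM, for 48 h; DMSO (0.5%) served as baseline.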

Read-out in experiment [2]: matrix metalloproteinase-3 (MMP3), MMP3 (gene 4314)
The experiment can be described thus: LTEA_HepaRG_MMP3: Life Technologies and Expression Analysis (LTEA) Assay for matrix metalloproteinase-3 (MMP3) using HepaRG (AID 2283519). The method in brief:
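Human liver HepaRG cultures received chemicals (top concentration 100 uM, 0.5% DMSO) for 48 h in duplicate. MMP3 mRNA induction or loss was then assessed via TaqMan qRT-PCR with housekeeping-gene normalisation.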

Read-out in experiment [3]: Paternally Expressed 10 (PEG10), PEG10 (gene 23089)
The experiment is described as follows: LTEA_HepaRG_PEG10: Life Technologies and Expression Analysis (LTEA) Assay for Paternally Expressed 10 (PEG10) using HepaRG (AID 2283520). The method in brief: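 qRT-PCR read-out: PEG10 mRNA normalised to three housekeeping genes, fitted bidirectionally against 0.5% DMSO vehicle. HepaRG cells received test chemicals for 48 h in serum-free induction medium, 8 points, top 100 uM, half-log steps.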

Read-out in experiment [4]: Nuclear factor NF-kappa-B p105 subunit (Homo sapiens) (UniProt P19838)
The experiment is described as follows: LTEA_HepaRG_NFKB1: Life Technologies and Expression Analysis (LTEA) Assay for Nuclear Factor Kappa B Subunit 1 (NFKB1) using HepaRG (AID 2283521).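 As to outcome: differentiated human HepaRG liver cells in serum-free induction medium; TaqMan qRT-PCR transcript normalised to ACTB GAPDH and POLR2A housekeeping genes.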 In short, it runs like this:
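HepaRG, 48 h exposure; 8-pt half-log series from 100 uM in 0.5% DMSO; duplicates. Readout: NFKB1 mRNA by qRT-PCR (Fluidigm arrays), housekeeping-normalized. Gain/loss fit vs DMSO baseline.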

Read-out in experiment [5]: Protein phosphatase 2A (PPP2R4), PTPA (gene 5524)
The experiment can be described thus: LTEA_HepaRG_PPP2R4: Life Technologies and Expression Analysis (LTEA) Assay for Protein phosphatase 2A (PPP2R4) using HepaRG (AID 2283522). In short, it runs like this: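 HepaRG, 48 h exposure, 8-pt half-log series from 100 uM, 0.5% DMSO vehicle, duplicates. Readout: PPP2R4 mRNA, Fluidigm qRT-PCR, housekeeping-normalized. Bidirectional curve fit vs DMSO baseline.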

Read-out in experiment [6]: solute carrier (SLC22A1), SLC22A1 (gene 6580)
The experiment can be described thus: LTEA_HepaRG_SLC22A1: Life Technologies and Expression Analysis (LTEA) Assay for solute carrier (SLC22A1) using HepaRG (AID 2283524). The method in brief: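 Transcript induction or suppression of SLC22A1 in human HepaRG cultures is scored after 48 h chemical treatment, with DMSO (0.5%) as baseline for bidirectional fitting. Concentrations span eight half-log points topping at 100 uM.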

Read-out in experiment [7]: Pyruvate Dehydrogenase Kinase 4 (PDK4), PDK4 (gene 5166)
The experiment can be described thus: LTEA_HepaRG_PDK4: Life Technologies and Expression Analysis (LTEA) Assay for Pyruvate Dehydrogenase Kinase 4 (PDK4) using HepaRG (AID 2283525). In short, it runs like this: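 Eight-point, half-log concentration series (max 100 uM, 0.5% DMSO) applied to differentiated HepaRG cells for 48 h in duplicate. Endpoint: PDK4 mRNA induction or repression by qRT-PCR against DMSO baseline.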

Read-out in experiment [8]: NAD(P)H dehydrogenase [quinone] 1 (NQO1), NQO1 (gene 1728)
The experiment can be described thus: LTEA_HepaRG_NQO1: Life Technologies and Expression Analysis (LTEA) Assay for NAD(P)H dehydrogenase [quinone] 1 (NQO1) using HepaRG (AID 2283526). In short, it runs like this: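 qRT-PCR read-out (Fluidigm TaqMan), normalized to three housekeeping genes, after 48 h chemical exposure of HepaRG cells. Concentrations: eight points, top 100 uM, half-log steps, 0.5% DMSO vehicle. Gain or loss of signal fitted relative to DMSO.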

Read-out in experiment [9]: Nuclear factor erythroid 2-related factor 2 (Homo sapiens) (UniProt Q16236)
The experiment is described as follows: LTEA_HepaRG_NFE2L2: Life Technologies and Expression Analysis (LTEA) Assay for Nuclear factor erythroid 2-related factor 2 (NFE2L2) Transcription Factor using HepaRG (AID 2283527).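 As to outcome: TaqMan qRT-PCR transcript level normalised to ACTB GAPDH and POLR2A housekeeping genes.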 The method in brief:
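Human liver HepaRG line treated in duplicate for 48 h with an eight-point series topping at 100 uM. Gene expression of NFE2L2 by qRT-PCR, bidirectionally fitted against the vehicle control.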

Read-out in experiment [10]: succinate dehydrogenase complex iron sulfur subunit B (SDHB), SDHB (gene 6390)
The experiment can be described thus: LTEA_HepaRG_SDHB: Life Technologies and Expression Analysis (LTEA) Assay for succinate dehydrogenase complex iron sulfur subunit B (SDHB) using HepaRG (AID 2283528). The method in brief:
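Readout is SDHB transcript level by qRT-PCR, normalised to three housekeeping genes and fitted bidirectionally against 0.5% DMSO vehicle. Human HepaRG cells were treated for 48 h at up to 100 uM.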

Read-out in experiment [11]: Signal transducer and activator of transcription 3 (Homo sapiens) (UniProt P40763)
The experiment can be described thus: LTEA_HepaRG_STAT3: Life Technologies and Expression Analysis (LTEA) Assay for Signal transducer and activator of transcription (STAT3) using HepaRG (AID 2283529). The method in brief: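 In this transcriptional endpoint, HepaRG cultures receive test chemicals at up to 100 uM for 48 h, tested in duplicate. STAT3 mRNA is normalized to ACTB, GAPDH and POLR2A.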

Read-out in experiment [12]: solute carrier (SLCO1B1), SLCO1B1 (gene 10599)
The experiment can be described thus: LTEA_HepaRG_SLCO1B1: Life Technologies and Expression Analysis (LTEA) Assay for solute carrier (SLCO1B1) using HepaRG (AID 2283530). In short, it runs like this: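 Human HepaRG cultures treated for 48 h with an eight-concentration half-log series topping at 100 uM; SLCO1B1 measured by qRT-PCR and fitted bidirectionally relative to DMSO.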

Read-out in experiment [13]: sulfotransferase 2A1 (SULT2A1), SULT2A1 (gene 6822)
The experiment is described as follows: LTEA_HepaRG_SULT2A1: Life Technologies and Expression Analysis (LTEA) Assay for sulfotransferase 2A1 (SULT2A1) using HepaRG (AID 2283531). The method in brief:
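Gene-expression endpoint in a human liver cell line: SULT2A1 mRNA change after 48 h chemical treatment, curves fitted in both directions relative to 0.5% DMSO vehicle. Concentrations spanned eight half-log steps from 100 uM.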

Read-out in experiment [14]: Transforming Growth Factor (TGFA), TGFA (gene 7039)
The experiment can be described thus: LTEA_HepaRG_TGFA: Life Technologies and Expression Analysis (LTEA) Assay for Transforming Growth Factor (TGFA) using HepaRG (AID 2283532). In short, it runs like this: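 Gene expression of TGFA was quantified by qRT-PCR after human HepaRG cells were treated for 48 h with test chemicals (eight concentrations, highest 100 uM, 0.5% DMSO). Activity in either direction was fitted relative to DMSO.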

Read-out in experiment [15]: Transforming Growth Factor (TGFB1), TGFB1 (gene 7040)
The experiment can be described thus: LTEA_HepaRG_TGFB1: Life Technologies and Expression Analysis (LTEA) Assay for Transforming Growth Factor (TGFB1) Transporter using HepaRG (AID 2283533). In short, it runs like this: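 Eight-point concentration-response (max 100 uM, half-log) in HepaRG under serum-free induction conditions, 48 h. TGFB1 mRNA by qRT-PCR, housekeeping-normalized.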

Read-out in a further experiment: TIMP1, TIMP1 (gene 7076)
The experiment is described as follows: LTEA_HepaRG_TIMP1: Life Technologies and Expression Analysis (LTEA) Assay for TIMP1 using HepaRG (AID 2283534).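 Also: TaqMan qRT-PCR signal normalized to ACTB GAPDH and POLR2A housekeeping genes.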 The method in brief:
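TIMP1 induction or repression in HepaRG cells after 48 h chemical exposure (eight concentrations, highest 100 uM), assessed by normalized qRT-PCR with bidirectional fitting to DMSO controls.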

Read-out in experiment [16]: Tumor necrosis factor receptor 1 (TNFRSF1A), TNFRSF1A (gene 7132)
The experiment can be described thus: LTEA_HepaRG_TNFRSF1A: Life Technologies and Expression Analysis (LTEA) Assay for Tumor necrosis factor receptor 1 (TNFRSF1A) using HepaRG (AID 2283535). In short, it runs like this:
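Assay uses 48 h chemical treatment of differentiated HepaRG monolayers, tested in duplicate at eight concentrations from 100 uM downward in 0.5% DMSO. mRNA is normalized to ACTB, GAPDH and POLR2A, with induction or suppression fitted relative to vehicle.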

Read-out in experiment [17]: Thyroid Hormone Responsive (THRSP), THRSP (gene 7069)
The experiment is described as follows: LTEA_HepaRG_THRSP: Life Technologies and Expression Analysis (LTEA) Assay for Thyroid Hormone Responsive (THRSP) using HepaRG (AID 2283536). In short, it runs like this: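 Cell model: human HepaRG, approx. 100,000 cells/well, 0.5% DMSO vehicle. Exposure lasts 48 h; phenobarbital 1 mM serves as induction positive control. Gene expression is measured by qRT-PCR against three endogenous control genes.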

Read-out in experiment [18]: Phosphatase and tensin (PTEN), PTEN (gene 5728)
The experiment is described as follows: LTEA_HepaRG_PTEN: Life Technologies and Expression Analysis (LTEA) Assay for Phosphatase and tensin (PTEN) using HepaRG (AID 2283523). The method in brief: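 Expression of PTEN is quantified in the human liver line HepaRG following two days of dosing (top concentration 100 uM, half-log dilutions, 0.5% DMSO). Values derive from bidirectional curve fitting relative to DMSO controls.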

Experimental findings from PubChem BioAssay (EPA / NIEHS) are described below.

Structures are written as SMILES. Activity calls are given as the source filed them. The calls were made as follows: active = hit-call score of the fitted dose curve at least 0.9, where 1 is the maximum; inactive = score below 0.9.

Sequence of Signal transducer and activator of transcription 3 (Homo sapiens) (P40763 whole entry, looked up): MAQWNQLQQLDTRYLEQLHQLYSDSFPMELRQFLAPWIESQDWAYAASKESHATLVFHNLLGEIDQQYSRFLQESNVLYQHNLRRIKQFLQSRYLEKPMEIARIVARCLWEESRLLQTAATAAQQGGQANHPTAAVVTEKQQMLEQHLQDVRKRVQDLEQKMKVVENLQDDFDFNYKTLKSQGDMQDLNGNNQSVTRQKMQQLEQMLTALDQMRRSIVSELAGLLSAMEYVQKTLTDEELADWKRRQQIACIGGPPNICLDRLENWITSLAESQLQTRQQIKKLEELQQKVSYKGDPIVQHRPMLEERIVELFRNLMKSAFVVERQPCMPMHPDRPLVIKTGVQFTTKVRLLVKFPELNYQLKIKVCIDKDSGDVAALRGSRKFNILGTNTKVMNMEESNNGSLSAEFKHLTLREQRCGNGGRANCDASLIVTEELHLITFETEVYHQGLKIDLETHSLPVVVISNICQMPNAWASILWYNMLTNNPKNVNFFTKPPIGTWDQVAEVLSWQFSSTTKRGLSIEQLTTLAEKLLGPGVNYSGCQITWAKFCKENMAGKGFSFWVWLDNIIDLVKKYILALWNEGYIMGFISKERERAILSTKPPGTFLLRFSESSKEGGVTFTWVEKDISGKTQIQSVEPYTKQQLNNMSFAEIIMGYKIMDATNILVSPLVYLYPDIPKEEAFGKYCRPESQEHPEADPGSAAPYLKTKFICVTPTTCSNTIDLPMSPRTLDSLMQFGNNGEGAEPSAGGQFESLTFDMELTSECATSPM
Sequence of Nuclear factor erythroid 2-related factor 2 (Homo sapiens) (Q16236 whole entry, looked up): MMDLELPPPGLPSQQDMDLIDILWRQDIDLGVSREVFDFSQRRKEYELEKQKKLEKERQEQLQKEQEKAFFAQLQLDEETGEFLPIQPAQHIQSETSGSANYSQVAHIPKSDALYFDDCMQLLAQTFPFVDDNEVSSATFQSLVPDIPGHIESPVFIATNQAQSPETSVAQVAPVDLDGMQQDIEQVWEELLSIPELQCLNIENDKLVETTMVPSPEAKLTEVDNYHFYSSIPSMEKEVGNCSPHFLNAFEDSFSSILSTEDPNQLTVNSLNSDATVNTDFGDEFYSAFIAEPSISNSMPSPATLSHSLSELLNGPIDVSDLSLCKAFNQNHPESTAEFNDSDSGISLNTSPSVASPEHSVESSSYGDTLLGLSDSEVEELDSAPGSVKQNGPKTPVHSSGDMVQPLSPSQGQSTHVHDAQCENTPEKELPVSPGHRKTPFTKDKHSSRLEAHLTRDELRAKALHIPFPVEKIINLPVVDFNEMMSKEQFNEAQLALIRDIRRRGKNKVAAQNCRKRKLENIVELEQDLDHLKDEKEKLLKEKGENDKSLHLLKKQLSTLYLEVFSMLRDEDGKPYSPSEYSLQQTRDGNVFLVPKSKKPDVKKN
Sequence of Nuclear factor NF-kappa-B p105 subunit (Homo sapiens) (P19838 whole entry, looked up): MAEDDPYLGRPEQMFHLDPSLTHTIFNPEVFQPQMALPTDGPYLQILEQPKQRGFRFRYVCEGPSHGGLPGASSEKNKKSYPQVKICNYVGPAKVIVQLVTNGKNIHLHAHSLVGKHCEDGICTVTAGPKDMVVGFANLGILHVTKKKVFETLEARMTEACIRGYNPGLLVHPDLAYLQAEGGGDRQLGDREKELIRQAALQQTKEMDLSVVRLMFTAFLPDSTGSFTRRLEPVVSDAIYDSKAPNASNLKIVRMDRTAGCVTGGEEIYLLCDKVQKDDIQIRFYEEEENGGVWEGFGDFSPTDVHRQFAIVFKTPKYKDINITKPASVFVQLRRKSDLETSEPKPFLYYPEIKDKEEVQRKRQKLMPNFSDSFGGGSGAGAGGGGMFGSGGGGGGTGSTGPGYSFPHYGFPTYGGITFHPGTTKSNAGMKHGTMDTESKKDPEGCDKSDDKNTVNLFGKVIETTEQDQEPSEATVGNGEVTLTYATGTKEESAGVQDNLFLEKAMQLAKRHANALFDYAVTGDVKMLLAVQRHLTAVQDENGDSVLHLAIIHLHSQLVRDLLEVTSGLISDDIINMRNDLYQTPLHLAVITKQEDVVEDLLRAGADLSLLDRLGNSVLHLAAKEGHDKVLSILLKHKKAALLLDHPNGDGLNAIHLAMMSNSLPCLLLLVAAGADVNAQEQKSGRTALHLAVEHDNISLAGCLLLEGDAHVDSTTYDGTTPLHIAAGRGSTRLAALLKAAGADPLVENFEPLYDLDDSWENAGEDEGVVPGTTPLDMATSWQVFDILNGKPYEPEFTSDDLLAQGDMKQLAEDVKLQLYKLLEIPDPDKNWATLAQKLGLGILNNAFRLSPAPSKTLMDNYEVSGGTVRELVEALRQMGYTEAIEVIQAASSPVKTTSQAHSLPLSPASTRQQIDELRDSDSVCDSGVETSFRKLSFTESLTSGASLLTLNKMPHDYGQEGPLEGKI

Consider `Oc1ccc2c(c1)OC[C@@H](N1CCC(O)(c3ccc(F)cc3)CC1)[C@H]2O`, for which the outcome is “inactive” in experiment [1]; “inactive” in the experiment with MYC, MYC (gene 4609); “inactive” in [2]; “inactive” in [3]; “inactive” in experiment [4]; “inactive” in [5]. Moreover, the compound was classed as inactive in experiment [6], in [7], in experiment [8], in [9], in experiment [10] and in experiment [11]. For the same compound, the outcome in experiment [12] was “inactive”; in experiment [13] it was “inactive”; in [14], “inactive”; in [15], “inactive”; with TIMP1, TIMP1 (gene 7076), “inactive”; in [16] it was “inactive”. Further, the result in [17] was inactive.

`CCCCCCCCCCCC(=O)OC`: the outcome in experiment [1] was “inactive”; with MYC, MYC (gene 4609) it was “inactive”; in experiment [2], “inactive”; in experiment [3], “inactive”; in experiment [4], “inactive”; in experiment [5] it was “inactive”. The outcome in experiment [6], in experiment [7], in experiment [8], in [9], in experiment [10] and in experiment [11] was inactive. Further, the outcome in experiment [12] was “inactive”; in experiment [13], “inactive”; in [14], “inactive”; in experiment [15], “inactive”; in the experiment with TIMP1, TIMP1 (gene 7076), “inactive”; in [16] it was “inactive”. In addition, the result in [17] was inactive.

A word on the AC50: it is the concentration giving half of the maximal activity seen. For the compound `O=C(OCCCCCOC(=O)c1ccccc1)c1ccccc1`, the outcome in experiment [1] was “inactive”; in [3], “inactive”; in experiment [6], “inactive”; in experiment [13], “inactive”; in the experiment with TIMP1, TIMP1 (gene 7076), “inactive”; in experiment [17], “inactive”. For the same compound, the AC50 was 2260 nM (active) with MYC, MYC (gene 4609); 2230 nM (active) in experiment [2]; 2080 nM (active) in experiment [4]; 2430 nM (active) in [5]; 1850 nM (active) in experiment [18]; 309 nM (active) in [7]. The AC50 was 1800 nM (active) in experiment [8]; 145 nM (active) in experiment [9]; 7250 nM (active) in [11]; 1290 nM (active) in experiment [12]; 1280 nM (active) in experiment [14]; 3000 nM (active) in experiment [15]. Moreover, in experiment [16], the AC50 was 1990 nM (active).
